Only some compounds are listed: those with a hit (about 5.4% of all), similar ones and a draw of the others.
Beta cell apopt = inhibitors of cytokine-induced beta cell apoptosis, primary screen, luminescence. INS-1E cytokine-induced death, ATP luminescence, 48 h; percent of positive-control rescue, neutral wells zero. protection from apoptosis, % (test concentration not listed). 300,000 compounds, 0.8% hits;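 active = Every replicate reaches about 75%, or at least half do and their mean reaches it too, limit read from the data; inconclusive = At least half of replicates reach the limit but their mean does not; inactive = Under half of replicates reach the limit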;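 also: 0% = cytokine-treated negative control wells and 100% = positive control rescue; higher means more ATP so stronger rescue from cytokine killing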
Calb FLC = C. albicans growth inhibition with fluconazole, primary screen, CaCi-2 strain, Alamar Blue fluorescence | C. albicans CaCi-2 (fluconazole-resistant clinical isolate) + fluconazole, 48 h | growth inhibition, % (test concentration not listed) | 300,000 compounds, 0.57% hits | AID 1979, 2009;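 active = growth inhibition above about 58% in most replicates, limit read from the data, passing the limit was not always enough; inconclusive = exactly half the replicates above a set limit; inactive = most replicates below a set limit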;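 also: all wells also contain fluconazole at 8 µg/ml as a sub-toxic cotreatment; 0% = median of DMSO wells and 100% = median of geldanamycin control wells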
MPTP block = mitochondrial permeability transition pore inhibitors, primary screen, biochemical, isolated mouse mitochondria, absorbance. Ca2+ swelling absorbance, 30 min. inhibition, % at 10 µM. 360,000 compounds, 1.4% hits. AID 602449, 2012;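 active = inhibition of 50% or more, scaled per plate between neutral and stimulator controls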;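 also: 0% = DMSO wells given calcium and 100% = 1 mM EGTA wells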
Mdm2-MdmX inh = inhibitors of human Mdm2-MdmX association, primary screen, cell-based, luminescence, split luciferase, SaOS-2, uHTS | Protein Mdm4 (Homo sapiens) + E3 ubiquitin-protein ligase Mdm2 (Homo sapiens), … | inhibition, % at 8 µM | SaOS-2 split-luciferase Mdm2/MdmX complementation | 330,000 compounds, 3% hits;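 active = inhibition of at least 50% at 8 µM in the primary screen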
Target sequence (O15151 whole entry, looked up): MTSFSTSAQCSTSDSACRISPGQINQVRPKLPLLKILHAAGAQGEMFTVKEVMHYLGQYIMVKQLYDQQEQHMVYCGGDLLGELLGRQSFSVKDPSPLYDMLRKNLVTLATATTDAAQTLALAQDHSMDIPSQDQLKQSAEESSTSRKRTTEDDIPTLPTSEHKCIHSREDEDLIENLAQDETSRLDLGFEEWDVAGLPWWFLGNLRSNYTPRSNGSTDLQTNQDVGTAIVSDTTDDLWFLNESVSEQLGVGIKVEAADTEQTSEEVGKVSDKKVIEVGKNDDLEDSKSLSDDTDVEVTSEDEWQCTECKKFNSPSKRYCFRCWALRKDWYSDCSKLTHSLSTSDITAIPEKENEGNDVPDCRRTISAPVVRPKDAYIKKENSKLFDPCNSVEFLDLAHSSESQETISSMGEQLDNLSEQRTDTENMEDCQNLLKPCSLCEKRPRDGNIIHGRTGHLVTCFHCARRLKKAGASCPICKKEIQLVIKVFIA
Target sequence (Q00987 whole entry, looked up): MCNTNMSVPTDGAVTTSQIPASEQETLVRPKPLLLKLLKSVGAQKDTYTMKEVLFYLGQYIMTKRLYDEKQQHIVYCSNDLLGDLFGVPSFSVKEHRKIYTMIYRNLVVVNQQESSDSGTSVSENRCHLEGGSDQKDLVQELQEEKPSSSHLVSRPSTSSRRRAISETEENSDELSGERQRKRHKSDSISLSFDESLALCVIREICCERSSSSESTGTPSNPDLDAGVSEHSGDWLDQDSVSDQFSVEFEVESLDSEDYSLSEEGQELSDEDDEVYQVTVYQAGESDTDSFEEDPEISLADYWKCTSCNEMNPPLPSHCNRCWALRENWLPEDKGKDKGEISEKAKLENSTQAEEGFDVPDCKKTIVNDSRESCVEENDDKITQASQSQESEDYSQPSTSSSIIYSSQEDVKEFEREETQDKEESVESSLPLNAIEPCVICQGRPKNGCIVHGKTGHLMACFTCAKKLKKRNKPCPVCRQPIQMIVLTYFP
CSC inhib = cancer stem cell viability inhibitors, primary screen, luminescence. cancer stem cell-like cells viability. inhibition, % at 7.5 µM. 300,000 compounds, 1.1% hits; in the data active = inhibition above about 75%; inconclusive = no clear call, values can overlap the other calls; tested in HMLE shEcad cells
SKKanGAS inh = S. pyogenes SKKanGAS growth inhibitors in kanamycin, primary screen, streptokinase expression inhibitor project, SKKanGAS strain, BacTiter-Glo luminescence | 6 h | inhibition, % at 7.5 µM | 300,000 compounds, 1.3% hits;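 active = mean replicate score, as percent of positive control median, at least 50; inconclusive = mean below 50 but one replicate at or above 50; inactive = mean and every replicate below 50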;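 also: strain carries kanamycin resistance gene driven by streptokinase promoter and grows in 40 µg/ml kanamycin; loss of luminescence reflects streptokinase promoter inhibition or plain growth inhibition; 0% = median of DMSO wells and 100% = positive control at its reference dose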
Mdm2-MdmX conf = Mdm2-MdmX complex disruptors, retested hits, confirmation, luminescence, single concentration | shares compounds with Mdm2-MdmX inh | 10,000 compounds, 55% hits | Mdm2-MdmX binding, luminescent assay | inhibition, % at 8 µM; in the data active = inhibition above about 40%
FLuc counter = full-length luciferase signal inhibition, confirmation, counter-screen for Mdm2/MdmX interaction inhibitor project, cell-based, single concentration, SaOS-2 | shares compounds with Mdm2-MdmX inh | SaOS-2 full-length luciferase counterscreen, luminescence | inhibition, % at 8 µM | 6,200 compounds, 77% hits | AID 504607, 2011;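 active = mean inhibition at 8 µM reaching about 37%, which flags the compound as non-specific, limit read from the data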;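 also: p53-null SaOS-2 cells with luciferase driven by a doxycycline-inducible promoter; compound on cells about two nights before reading with doxycycline added after day one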
An asterisk follows results filed as active; ? = inconclusive; . = not tested or not shown.

SMILES	Beta cell apopt	Calb FLC	MPTP block	Mdm2-MdmX inh	CSC inhib	SKKanGAS inh	Mdm2-MdmX conf	FLuc counter
Cc1c(NC(=O)COC(=O)CSc2ccc(C(N)=O)cc2[N+](=O)[O-])c(=O)n(-c2ccccc2)n1C	-4	2	0	6	0	-9	.	.
COc1cc(/C=C(\C#N)c2[nH]nc(N)c2C#N)cc(OC)c1O	12	6	0	65*	17	10	36	.
COC(=O)c1sccc1NC(=O)CSCC(=O)O	1	-4	0	-5	1	3	.	.
CC(=O)Oc1ccc(N2C(=O)c3cccc4c([N+](=O)[O-])ccc(c34)C2=O)cc1	.	0	3	70*	38	12	5	.
COc1cc(OC)c2c(-c3cccc(-c4ccc(F)c(Cl)c4)c3)cc(=O)oc2c1	.	.	1	72*	.	.	61*	43*
CCCn1c(=O)c(C(=O)NNS(=O)(=O)c2ccc(C)cc2)c(O)c2ccccc21	4	-2	28	51*	36	?	30	85*
O=C(Nc1ccc2nc3n(c(=O)c2c1)CCCC3)c1cc([N+](=O)[O-])ccc1F	28	2	-1	100*	-2	7	91*	52*
Cc1cccc(NC(=O)c2ccc(C3SCC(=O)N3CCc3ccccc3)cc2)c1 (configuration not stated)	37	-4	5	54*	0	16	25	.
Oc1ccc(CN2CCCc3ccccc32)c2cccnc12	103*	3	-2	79*	1	31	76*	43*
Cc1ccc(-c2sc(-c3ccccc3)nc2CC(=O)Nc2ccccc2F)cc1	141*	-3	6	52*	6	-2	9	.
COc1ccc(N2CC(O)=C(c3nc(-c4ccc(Cl)cc4)cs3)C2=N)cc1	12	3	0	53*	-7	15	42*	63*
c1ccc(-n2ncc3c(N4CCCCC4)ncnc32)cc1	-2	-9	-1	51*	3	-1	53*	160*
CCOc1ccccc1C(C(=O)NCCOC)N(CCOC)C(=O)Cn1nnc2ccccc21 (configuration not stated)	-5	3	1	5	13	2	.	.
S=C(NCCc1ccc(Cl)cc1)NC1CCCCC1	11	-3	34	-45	6	22	.	.
COc1ccc(-c2ccccc2[C@H]2[C@@H]3C=CC[C@@H](C)[C@@H]3C(=O)N2Cc2ccccc2)cc1	.	.	-1	69*	.	.	22	.
C=CCNc1ncnc2c1ncn2C1OC(CO)C(O)C1O (configuration not stated)	0	-6	-2	56*	77*	7	22	.
COc1ccc(-c2sc3cc4c(cc3c2-c2ccc(OCCN3CCCCC3)cc2)OCO4)cc1	.	.	-1	70*	.	.	24	.
CC(=O)Nc1ccc(Nc2nc(C)c([N+](=O)[O-])c(Nc3ccccc3)n2)cc1	17	-11	4	58*	15	40	35	.
Cc1c(C(=O)NCCN(C)C)oc2ccc(S(=O)(=O)N3CCC4(CC3)OCCO4)cc12	-2	-9	0	8	-4	4	.	.
c1csc(C2=Nn3c(nnc3-c3ccncc3)SC2)c1	-24	0	-3	75*	.	-3	80*	51*
O=S(=O)(NCc1ccccc1)c1cccc2cccnc12	-9	-14	2	2	-7	-7	.	.
Cc1ccc(Cn2ncc3c(N4CCN(C5CCCC5)CC4)ncnc32)cc1	2	-40	2	0	-10	-1	.	.
CN(C)C=NC(=O)c1ccc(N2CCN(c3ncc(C(F)(F)F)cc3Cl)CC2)cc1	-18	7	4	13	-10	-2	.	.
CCn1nc(C)c(CN2CCC(C(=O)Nc3cccc(-c4cccc(F)c4)c3)CC2)c1C	-1	-22	-1	53*	24	-14	18	.
Cn1c(=O)c2c(nc(NCC3CCCC(CN)C3)n2Cc2ccc(Cl)cc2Cl)n(C)c1=O (configuration not stated)	27	-13	0	58*	47	-1	42*	65*
SMILES	Beta cell apopt	Calb FLC	MPTP block	Mdm2-MdmX inh	CSC inhib	SKKanGAS inh	Mdm2-MdmX conf	FLuc counter
O=C(NCc1ccccc1)c1ccc(-c2ccc(F)c(F)c2)c2ccoc12	.	.	-1	.	.	.	.	.
CCc1nnc(NC(=O)CSc2nnc3c(n2)[nH]c2ccccc23)s1	-1	10	0	15	-26	-15	.	.
Cc1cc(Cl)ccc1OCC(=O)N1CCCCC1	2	-3	-2	-19	22	4	.	.
c1ccc2c(c1)oc1c(N3CCOCC3)ncnc12	-1	0	2	12	-3	-2	.	.
O=C(N/N=C(\Cc1ncc[nH]1)c1ccccc1)c1cccnc1	7	3	-2	54*	100*	.	64*	33
COc1ccc(-c2ccc3oc(-c4ccc(OC)cc4)c(C#CCO)c3c2)cc1	26	-7	1	88*	10	?	73*	21
COC(=O)Cc1ccc(NC(=O)c2ccc(C(C)(C)C)cc2)cc1	.	-16	1	66*	32	3	55*	29
COc1ccc(-c2cc3ccccc3oc2=O)cc1	-9	2	2	-86	8	-1	.	.
COC(=O)c1c(C)[nH]c(C(=O)C(C)OC(=O)c2cc(C)oc2C)c1C (configuration not stated)	21	.	2	-3	.	.	.	.
COc1cc2c(cc1OC)C(c1cc(Br)ccc1F)N(C(=O)CCl)CC2 (configuration not stated)	7	-3	1	100*	42	-3	73*	55*
COc1ccc(NC(=O)N(C)C[C@H]2Oc3ccc(NC(=O)NC(C)C)cc3C(=O)N([C@H](C)CO)C[C@@H]2C)cc1	-3	.	1	-5	-3	.	.	.
COc1cccc(OCCCn2cc(/C=C3/C(=N)N4C=C(C)SC4=NC3=O)c3ccccc32)c1	7	-20	1	48	13	21	.	.
CN(C(=O)COC(=O)c1ccc2c(=O)n3c(nc2c1)CCC3)C1CCS(=O)(=O)C1 (configuration not stated)	-3	14	3	-11	-31	3	.	.
CSc1cc(-c2ccc(Cl)cc2)n(Cc2ccccc2)c(=O)c1C#N	9	4	7	98*	61	-11	7	.
O=C(N/N=C/c1coc2ccc(Cl)cc2c1=O)c1ccc(O)cc1	-15	27	1	38	0	2	.	.
O=C(NCc1ccc(Cl)cc1)c1cc(S(=O)(=O)N2CCCCC2)c[nH]1	2	-9	1	10	6	-9	.	.
Cc1ccc(CCN2CC(C(=O)NCc3cccnc3)CC2=O)cc1 (configuration not stated)	.	-5	0	-3	.	-11	.	.

Assay outcomes: PubChem, several laboratories
